Of roughly 8,800 targets only a part is listed; those with a hit were picked by preference. About 0.5% of all pairs of compound and target were hits. Values without a mark were called inactive.

Sequence of UniProt Q04726 (Q04726 whole entry, looked up): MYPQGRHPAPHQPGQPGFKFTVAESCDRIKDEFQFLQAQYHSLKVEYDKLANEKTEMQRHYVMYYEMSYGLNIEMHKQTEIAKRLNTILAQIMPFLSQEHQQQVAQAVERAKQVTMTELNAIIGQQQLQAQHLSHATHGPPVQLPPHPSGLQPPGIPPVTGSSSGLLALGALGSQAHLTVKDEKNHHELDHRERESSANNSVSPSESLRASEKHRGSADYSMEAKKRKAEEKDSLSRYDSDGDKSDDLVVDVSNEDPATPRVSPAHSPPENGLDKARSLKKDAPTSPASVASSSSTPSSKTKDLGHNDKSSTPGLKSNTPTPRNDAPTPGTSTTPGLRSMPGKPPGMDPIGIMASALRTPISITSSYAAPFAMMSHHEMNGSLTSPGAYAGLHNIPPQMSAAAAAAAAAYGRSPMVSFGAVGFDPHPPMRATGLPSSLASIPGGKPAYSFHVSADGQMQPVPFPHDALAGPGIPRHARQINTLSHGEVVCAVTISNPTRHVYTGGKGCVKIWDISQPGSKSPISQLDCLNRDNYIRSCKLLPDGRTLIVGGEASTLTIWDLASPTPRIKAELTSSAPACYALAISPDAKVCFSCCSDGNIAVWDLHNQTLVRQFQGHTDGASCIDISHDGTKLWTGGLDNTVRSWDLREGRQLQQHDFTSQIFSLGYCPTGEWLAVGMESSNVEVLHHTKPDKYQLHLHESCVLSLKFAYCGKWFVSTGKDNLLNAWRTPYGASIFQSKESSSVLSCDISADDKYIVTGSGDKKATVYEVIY
Sequence of UniProt Q9NRX6 (Q9NRX6 whole entry, looked up): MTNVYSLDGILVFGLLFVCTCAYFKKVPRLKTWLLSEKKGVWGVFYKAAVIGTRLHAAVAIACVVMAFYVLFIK
Sequence of UniProt P62328 (P62328 whole entry, looked up): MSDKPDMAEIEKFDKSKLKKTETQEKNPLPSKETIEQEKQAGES
Sequence of UniProt A6NHL2 (A6NHL2 whole entry, looked up): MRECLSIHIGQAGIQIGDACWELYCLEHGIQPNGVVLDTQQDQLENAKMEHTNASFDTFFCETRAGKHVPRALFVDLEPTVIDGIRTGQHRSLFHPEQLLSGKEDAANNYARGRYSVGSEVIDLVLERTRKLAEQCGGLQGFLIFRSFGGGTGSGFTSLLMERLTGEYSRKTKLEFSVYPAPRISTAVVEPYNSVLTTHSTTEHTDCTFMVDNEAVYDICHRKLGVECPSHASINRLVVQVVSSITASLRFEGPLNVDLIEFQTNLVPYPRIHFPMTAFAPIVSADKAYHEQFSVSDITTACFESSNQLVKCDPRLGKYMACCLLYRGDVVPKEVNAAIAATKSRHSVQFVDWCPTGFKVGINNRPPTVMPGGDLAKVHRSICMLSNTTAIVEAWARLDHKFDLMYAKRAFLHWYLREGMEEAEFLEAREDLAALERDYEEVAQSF
Sequence of UniProt O60637 (O60637 whole entry, looked up): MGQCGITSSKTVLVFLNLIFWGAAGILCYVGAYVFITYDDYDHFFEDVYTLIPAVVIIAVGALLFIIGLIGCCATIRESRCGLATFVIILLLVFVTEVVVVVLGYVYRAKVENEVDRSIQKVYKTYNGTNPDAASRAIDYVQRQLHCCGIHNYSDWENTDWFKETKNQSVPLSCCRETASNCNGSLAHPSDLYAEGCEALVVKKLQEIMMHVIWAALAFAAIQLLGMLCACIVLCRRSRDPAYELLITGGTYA
Sequence of UniProt P04350 (P04350 whole entry, looked up): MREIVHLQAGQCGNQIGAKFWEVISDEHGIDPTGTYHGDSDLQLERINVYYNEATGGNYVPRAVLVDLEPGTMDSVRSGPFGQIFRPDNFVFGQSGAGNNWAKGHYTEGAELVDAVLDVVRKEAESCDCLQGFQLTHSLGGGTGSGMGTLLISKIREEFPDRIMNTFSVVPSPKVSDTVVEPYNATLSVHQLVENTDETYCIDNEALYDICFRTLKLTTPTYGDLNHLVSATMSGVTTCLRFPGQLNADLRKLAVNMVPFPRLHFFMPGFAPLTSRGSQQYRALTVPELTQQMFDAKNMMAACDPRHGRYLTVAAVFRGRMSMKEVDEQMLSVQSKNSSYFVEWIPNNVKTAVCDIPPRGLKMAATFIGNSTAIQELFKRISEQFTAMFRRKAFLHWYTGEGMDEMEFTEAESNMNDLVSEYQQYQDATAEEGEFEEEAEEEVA
Sequence of UniProt P09493 (P09493 whole entry, looked up): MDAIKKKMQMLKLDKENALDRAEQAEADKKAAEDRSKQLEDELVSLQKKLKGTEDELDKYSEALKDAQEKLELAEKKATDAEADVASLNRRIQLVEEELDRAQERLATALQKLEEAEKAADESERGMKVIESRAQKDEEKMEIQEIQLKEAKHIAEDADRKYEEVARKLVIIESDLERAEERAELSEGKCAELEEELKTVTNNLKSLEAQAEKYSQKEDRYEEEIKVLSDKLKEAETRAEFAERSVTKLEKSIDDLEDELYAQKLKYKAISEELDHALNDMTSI
Sequence of UniProt Q5U3C3 (Q5U3C3 whole entry, looked up): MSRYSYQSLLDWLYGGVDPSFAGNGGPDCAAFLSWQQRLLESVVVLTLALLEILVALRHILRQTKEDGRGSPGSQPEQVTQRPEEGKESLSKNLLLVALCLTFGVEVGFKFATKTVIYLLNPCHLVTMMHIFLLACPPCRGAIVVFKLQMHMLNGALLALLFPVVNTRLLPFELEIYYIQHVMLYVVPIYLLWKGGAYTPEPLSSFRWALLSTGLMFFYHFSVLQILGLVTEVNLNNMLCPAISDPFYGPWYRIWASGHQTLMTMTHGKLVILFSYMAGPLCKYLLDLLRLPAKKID
Sequence of UniProt Q9Y5Z9 (Q9Y5Z9 whole entry, looked up): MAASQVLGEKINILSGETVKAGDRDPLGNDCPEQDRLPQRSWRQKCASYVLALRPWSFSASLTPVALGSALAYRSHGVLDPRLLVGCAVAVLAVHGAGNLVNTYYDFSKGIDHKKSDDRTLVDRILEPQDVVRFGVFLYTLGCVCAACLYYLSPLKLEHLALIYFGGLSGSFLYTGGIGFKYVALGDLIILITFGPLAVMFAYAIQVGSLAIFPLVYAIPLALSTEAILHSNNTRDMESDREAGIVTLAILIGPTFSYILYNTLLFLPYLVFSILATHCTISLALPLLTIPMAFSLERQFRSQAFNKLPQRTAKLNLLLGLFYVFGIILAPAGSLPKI
Sequence of UniProt Q96RT8 (Q96RT8 whole entry, looked up): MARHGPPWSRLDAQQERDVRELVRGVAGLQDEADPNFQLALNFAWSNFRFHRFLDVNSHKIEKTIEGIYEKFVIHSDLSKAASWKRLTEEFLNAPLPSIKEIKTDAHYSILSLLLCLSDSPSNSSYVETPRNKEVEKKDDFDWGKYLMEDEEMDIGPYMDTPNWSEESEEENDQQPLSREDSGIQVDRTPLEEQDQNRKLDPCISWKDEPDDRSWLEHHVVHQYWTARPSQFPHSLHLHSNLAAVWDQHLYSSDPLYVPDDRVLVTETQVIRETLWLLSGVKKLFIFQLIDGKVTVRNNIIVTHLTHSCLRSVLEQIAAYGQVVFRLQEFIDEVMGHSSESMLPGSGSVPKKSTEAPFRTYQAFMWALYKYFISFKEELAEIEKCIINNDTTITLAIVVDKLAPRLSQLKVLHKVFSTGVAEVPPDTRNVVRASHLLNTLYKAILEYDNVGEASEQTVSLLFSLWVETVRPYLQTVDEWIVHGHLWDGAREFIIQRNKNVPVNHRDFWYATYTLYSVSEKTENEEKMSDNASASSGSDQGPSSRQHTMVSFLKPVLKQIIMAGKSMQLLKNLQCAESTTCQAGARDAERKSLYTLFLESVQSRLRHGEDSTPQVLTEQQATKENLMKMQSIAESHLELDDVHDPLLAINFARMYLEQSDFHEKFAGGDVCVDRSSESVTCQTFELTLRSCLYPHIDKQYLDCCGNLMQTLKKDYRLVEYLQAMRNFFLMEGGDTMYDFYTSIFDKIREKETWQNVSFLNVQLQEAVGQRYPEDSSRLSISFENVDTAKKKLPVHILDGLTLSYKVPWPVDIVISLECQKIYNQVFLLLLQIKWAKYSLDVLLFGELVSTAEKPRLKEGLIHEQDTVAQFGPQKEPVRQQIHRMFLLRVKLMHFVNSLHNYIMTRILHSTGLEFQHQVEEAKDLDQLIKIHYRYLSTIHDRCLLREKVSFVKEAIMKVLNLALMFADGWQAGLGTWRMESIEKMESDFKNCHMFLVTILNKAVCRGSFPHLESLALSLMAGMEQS
Sequence of UniProt P10646 (P10646 whole entry, looked up): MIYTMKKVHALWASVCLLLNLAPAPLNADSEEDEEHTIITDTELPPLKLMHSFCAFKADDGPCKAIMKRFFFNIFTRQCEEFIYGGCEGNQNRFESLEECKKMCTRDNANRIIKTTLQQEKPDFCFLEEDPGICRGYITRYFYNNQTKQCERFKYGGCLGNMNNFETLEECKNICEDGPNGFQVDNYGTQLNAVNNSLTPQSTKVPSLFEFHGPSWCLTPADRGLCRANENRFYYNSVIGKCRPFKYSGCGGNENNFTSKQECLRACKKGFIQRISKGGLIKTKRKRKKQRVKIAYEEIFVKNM
Sequence of UniProt Q8NDZ6 (Q8NDZ6 whole entry, looked up): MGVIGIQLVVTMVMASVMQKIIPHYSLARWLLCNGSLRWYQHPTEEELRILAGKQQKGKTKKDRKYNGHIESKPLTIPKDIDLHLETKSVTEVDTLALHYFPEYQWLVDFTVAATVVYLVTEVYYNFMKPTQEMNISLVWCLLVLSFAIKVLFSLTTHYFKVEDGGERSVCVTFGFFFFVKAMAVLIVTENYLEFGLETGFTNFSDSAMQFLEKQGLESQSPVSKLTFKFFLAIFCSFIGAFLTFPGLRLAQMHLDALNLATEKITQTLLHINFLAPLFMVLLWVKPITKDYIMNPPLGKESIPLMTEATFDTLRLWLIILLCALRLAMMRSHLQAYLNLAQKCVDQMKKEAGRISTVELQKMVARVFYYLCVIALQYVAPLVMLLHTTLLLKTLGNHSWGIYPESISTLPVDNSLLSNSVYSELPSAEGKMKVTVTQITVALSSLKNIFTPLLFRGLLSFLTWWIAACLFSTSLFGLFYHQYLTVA
Sequence of UniProt Q9BZL1 (Q9BZL1 whole entry, looked up): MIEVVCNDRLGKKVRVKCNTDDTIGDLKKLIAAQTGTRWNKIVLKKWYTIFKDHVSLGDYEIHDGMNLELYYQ

Compound in one test: COC(=O)[C@H](CCSC)NC(=O)C1=C(C=C(C=C1)NC[C@H](CS)N)C2=CC=CC=C2
Briefly: log2 fold change, soluble protein after heating vs DMSO (PISA); higher = thermal stabilisation; K562 lysate, 10 uM; active = over 0.2 and 3.5 SD of the protein, either way, in both replicates (recomputed). Put shortly:
(§1)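 K562 pellets were dounce-homogenised in PBS pH 7.4 containing 1 mM MgCl2, and the crude extract, at 1 mg/mL protein, was exposed to 10 μM compound for 30 min. Aliquots were heated for 3 min across 48°C-58°C, pooled, brought to 0.5% NP-40 at 4°C and spun at 21,000xg for 90 min, with the supernatant taken as soluble protein. TMTpro 16plex LC-MS/MS with equalised channel sums quantified that protein. Values are log-two fold changes in thermal stability relative to solvent controls, taken from duplicates.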
Regarding TMEM132A isoform 2 (UniProt Q24JP5), the log2 fold change is -0.042.
For UBIAD1 (UniProt Q9Y5Z9), the log2 fold change is -0.102.
Same read-out and setting: next, TMEM161B (UniProt Q8NDZ6): 0; TK1 (UniProt K7ERV3): 0.006; U2AF1L5 (UniProt P0DN76): 0.096.
Same read-out and setting: next, TUBB4A (UniProt P04350): 0.112.
For TM2D3 (UniProt Q9BRN9), the log2 fold change was -0.116.
Consider TUBGCP5 (UniProt Q96RT8), for which the log2 fold change was 0.145.
For UBXN10 (UniProt Q96LJ8), the log2 fold change was -0.116.
Still for that read-out and setting: in the case of UBXN2B (UniProt Q14CS0) it was 0.069.
Turning to UCHL5 (UniProt Q5LJA9), the log2 fold change was 0.091.
As for TNFAIP3 (UniProt P21580), the log2 fold change is 0.228.
On the same count and under the same terms, next, TUBB6 (UniProt K7ES63): 0.125; TFAP4 (UniProt Q01664): -0.108.
As for TMEM164 (UniProt Q5U3C3), the log2 fold change was 0.185.
The same measure, in the same setting: next, TTLL12 (UniProt V9GY16): 0.146; TPM3 isoform 3 (UniProt P06753): -0.039; TXNIP (UniProt Q9H3M7): 0.067.
As for TMSB4X (UniProt P62328), the log2 fold change is -0.055.
On the same count and under the same terms, in the case of TNKS (UniProt O95271) it was 0.022; in that of TSPAN3 (UniProt O60637), 0.026.
As for TMEM167B (UniProt Q9NRX6), the log2 fold change was -0.022.
On to TFPI (UniProt P10646), for which the log2 fold change was -0.017.
With TPM1 isoform 4 (UniProt P09493), the log2 fold change is -0.088.
For the target TBC1D20 isoform 3 (UniProt Q96BZ9), the log2 fold change is -0.047.
Consider UBL5 (UniProt Q9BZL1), for which the log2 fold change is -0.06.
On the same count and under the same terms, next, TUBAL3 (UniProt A6NHL2): 0.032; TUBB4A (UniProt M0QYM7): 0.053.
For TMEM177 (UniProt Q53S58), the log2 fold change was 0.153.
With TLE3 isoform 5 (UniProt Q04726), the log2 fold change is 0.002.

Compound in a further test: COc1cc(Nc2ncc3c(n2)-c2ccc(Cl)cc2C(c2c(F)cccc2OC)=NC3)ccc1C(=O)O [alisertib]
The description is as above. A digest of the protocol:
as §1
For UBIAD1 (UniProt Q9Y5Z9), the log2 fold change is 0.112.
In the case of TMEM161B (UniProt Q8NDZ6), the log2 fold change is -0.222.
As to TK1 (UniProt K7ERV3), the log2 fold change is -0.283.
On the same count and under the same terms, in the case of U2AF1L5 (UniProt P0DN76) it was -0.045.
For TUBB4A (UniProt P04350), the log2 fold change is 0.021.
In the case of TUBGCP5 (UniProt Q96RT8), the log2 fold change is -0.023.
Take UBXN2B (UniProt Q14CS0): the log2 fold change is 0.174.
On to TNFAIP3 (UniProt P21580), for which the log2 fold change was 0.002.
As to TUBB6 (UniProt K7ES63), the log2 fold change was 0.055.
As to TFAP4 (UniProt Q01664), the log2 fold change is -0.106.
In the case of TMEM164 (UniProt Q5U3C3), the log2 fold change is -0.075.
With TXNIP (UniProt Q9H3M7), the log2 fold change was -0.015.
The same measure, in the same setting: in the case of TMSB4X (UniProt P62328) it was -0.143; in that of TNKS (UniProt O95271), -0.002.
In the case of TJP1 (UniProt G3V1L9), the log2 fold change is -0.079.
TPD52L2 isoform 3 (UniProt O43399): the log2 fold change was 0.094.
The same measure, in the same setting: next, TSPAN3 (UniProt O60637): -0.231.
As for TMEM167B (UniProt Q9NRX6), the log2 fold change was 0.012.
TFPI (UniProt P10646): the log2 fold change was -0.003.
Turning to TPM1 isoform 4 (UniProt P09493), the log2 fold change was 0.035.
The same measure, in the same setting: in the case of UBL5 (UniProt Q9BZL1) it was 0.039; in that of TUBAL3 (UniProt A6NHL2), 0.135; in that of TUBB4A (UniProt M0QYM7), -0.025.
For TLE3 isoform 5 (UniProt Q04726), the log2 fold change was 0.

Compound in another test: COc1cc2nc(-c3cc(F)ccc3O)nc(N[C@@H]3CNC[C@H]3C(C)(C)O)c2cc1OC
The description is as above. Put shortly: as §1
Regarding TMEM132A isoform 2 (UniProt Q24JP5), the log2 fold change is 1.16 (active).
As for UBIAD1 (UniProt Q9Y5Z9), the log2 fold change is -0.061.
Consider TMEM161B (UniProt Q8NDZ6), for which the log2 fold change is 0.033.
On the same count and under the same terms, next, U2AF1L5 (UniProt P0DN76): -0.013; TUBB4A (UniProt P04350): -0.002; TUBGCP5 (UniProt Q96RT8): 0.025.
For UBXN10 (UniProt Q96LJ8), the log2 fold change is -0.006.
As for UBXN2B (UniProt Q14CS0), the log2 fold change is -0.114.
In the case of UCHL5 (UniProt Q5LJA9), the log2 fold change was -0.011.
Take TNFAIP3 (UniProt P21580): the log2 fold change was 0.031.
Turning to TUBB6 (UniProt K7ES63), the log2 fold change is -0.051.
The same measure, in the same setting: next, TFAP4 (UniProt Q01664): -0.097; TMEM164 (UniProt Q5U3C3): 0.021; TPM3 isoform 3 (UniProt P06753): -0.001.
As for TMSB4X (UniProt P62328), the log2 fold change was 0.063.
Same read-out and setting: in the case of TNKS (UniProt O95271) it was -0.072.
On the same count and under the same terms, next, TSPAN3 (UniProt O60637): 0.042; TMEM167B (UniProt Q9NRX6): 0.032; TFPI (UniProt P10646): -0.128.
Same read-out and setting: in the case of TPM1 isoform 4 (UniProt P09493) it was -0.012.
For the target TBC1D20 isoform 3 (UniProt Q96BZ9), the log2 fold change was -0.021.
Regarding TUBAL3 (UniProt A6NHL2), the log2 fold change was 0.088.
As for TUBB4A (UniProt M0QYM7), the log2 fold change is 0.042.
Consider TMEM177 (UniProt Q53S58), for which the log2 fold change was 0.002.
The same measure, in the same setting: next, TLE3 isoform 5 (UniProt Q04726): 0.008.
